Pf Dd2 inh – Plasmodium falciparum Dd2 growth inhibition | P. falciparum Dd2 growth, SYBR Green, 72 h | Potency, µM (top dose mostly 28.9 µM), without a hit: at the top dose activity, negative = inhibition, usual class: inhibitors | 120,000 tested, 4.3% active; active means well fitted inhibition curve with a large enough effect;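 further: plate controls were DMSO vehicle for no effect and reference drug for full effect; nearly all actives have a fitted effect of over 65% in size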
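Infected erythrocytes (Dd2, 0.3% parasitemia, 2.5% hematocrit final) are added to compound in RPMI-1640/Albumax II medium, grown 72 h at 37C in low oxygen, then lysed with saponin/Triton-X containing SYBR Green and read by fluorescence.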
* hit, by the source's call; [ ] = dose if it differs, or a comment. The full list was thinned out, with hits kept by preference. Potency means the concentration at half of the fitted maximal effect.

`Cc1ccc(C)c(NC(=O)Cn2c(C)cc3nc4n(c(=O)c32)CCCCC4)c1` gave Pf Dd2 inh -8%.
Screening CCNC(=O)C1(c2ccc(NC(=O)C(C)C)cc2)CCCCC1 returned Pf Dd2 inh -13%.
`CO[C@H]1C(=O)N(C2CCN(C(=O)c3nn(C)c4ccccc34)CC2)[C@H]1c1ccncc1` gave Pf Dd2 inh -9%.
For CC1CCN(Cc2ccccc2OCC(O)CN2CCSCC2)CC1 (stereo not drawn) the results were Pf Dd2 inh 4.5µM*.
O=C(N[C@@H]1CN(Cc2ccc(F)cc2Cl)C[C@H]1CO)C1CC1 was read as Pf Dd2 inh -5%.
NC(=O)[C@H](Cc1ccc(O)cc1)NC(=O)C1=C[C@@H](NC(=O)c2ccc(F)c(Cl)c2)[C@@H](O)[C@H](O)C1 was read as Pf Dd2 inh 11%.
For Cc1cccc(C(=O)N2C[C@@H](CO)[C@H](N(C)C)C2)n1 the results were Pf Dd2 inh 29%.
For CCCC1=Nc2cc(C(=O)NCCc3ccc(OCC)cc3)ccc2Sc2ccccc21 the results were Pf Dd2 inh -29%.
For Cc1ccc(C(=O)NC(C(=O)N2CCCC2)C2CCN(C(=O)c3ccccc3F)CC2)cc1 (stereo not drawn) the results were Pf Dd2 inh inactive.
`Cc1cc(F)ccc1OC1CN(C(=O)c2ccccn2)C1` gave Pf Dd2 inh 0%[44.1 µM].
`CN1CCCCCCN(Cc2cccnc2)[C@H]2CCC[C@H]2C1=O` gave Pf Dd2 inh -23%.
`N#Cc1cccc(CN2CCC(c3nc4ccc(F)cc4c(=O)[nH]3)CC2)c1` gave Pf Dd2 inh 2%.
Screening CC(C)c1nc2c(c(-c3ccc(O)cc3)n1)CN(C(=O)N(C)C)CC2 returned Pf Dd2 inh inactive.
COC(=O)CN(C)Cc1cn(-c2ccc(C)cc2)nc1-c1cccc(C)c1 was read as Pf Dd2 inh -12%.
COC[C@@H]1CN(C(=O)c2ccccc2)C[C@H]1c1nc(C2CC2)no1 was read as Pf Dd2 inh -14%.
For CCOc1ccc(NCc2cccn2-c2nnc(N3CCC(C(=O)NCCc4ccc(OC)c(OC)c4)CC3)s2)cc1 the results were Pf Dd2 inh 7.1µM*.
For O=C1NC2(CCN(Cc3ccc(OC(F)(F)F)cc3)C2)COc2ccccc21 (stereo not drawn) the results were Pf Dd2 inh 9%.
Screening O=C(N[C@H]1CCN2C(=O)c3cc(-c4ccc5c(c4)OCO5)ccc3NC(=O)[C@H]12)c1cccc(F)c1 returned Pf Dd2 inh inactive.
Screening CCc1ccc(NC(=O)CSc2nc(-c3cccc(OC)c3)nc3c2Cc2c(CO)cnc(C)c2O3)cc1 returned Pf Dd2 inh 3.5µM*.
Cc1ccc(S(=O)(=O)N2CCC(Oc3ncccc3C(=O)N(C)C)C2)cc1F (stereo not drawn) was read as Pf Dd2 inh -23%.
`CN1CCOc2c(C(=O)NCc3cccnc3)cc(-c3ccccc3)cc21` gave Pf Dd2 inh inactive.
Cc1cc(C)c2[nH]c(C(=O)NCc3ccc(C(=O)N(C)C)o3)c(C)c2c1 was read as Pf Dd2 inh -23%.
For Cc1sc2c(c1C)c(=O)n(Cc1ccccc1)c(=O)n2CC(=O)N(C)c1ccccc1 the results were Pf Dd2 inh 29%.
COc1ccc(N2CCN(C(=O)[C@H]3CCC[C@H]3NC(=O)c3cnc(C)cn3)CC2)cc1 was read as Pf Dd2 inh -17%.
CCOCCC(=O)N1CC[C@@H]2[C@@H](CCC(=O)N2CCc2ccccn2)C1 was read as Pf Dd2 inh -5%.
Screening CN(C)S(=O)(=O)N1CCCN(Cc2ccncc2)C(c2ccccc2)CC(=O)NCC1 (stereo not drawn) returned Pf Dd2 inh 10µM*.
For Cn1cnc(S(=O)(=O)NCCc2noc(-c3ccncc3)n2)c1 the results were Pf Dd2 inh 52%.
`O=C(Cc1ccc(Cl)cc1)N1CCC2(CC1)CN(C1CCC1)CC2CO` (stereo not drawn) gave Pf Dd2 inh 8.9µM*.
`Cc1cnc(C(=O)N2CCC(Oc3cccnc3)C2)cn1` (stereo not drawn) gave Pf Dd2 inh 3%.
COc1ccc(Nc2oc(-c3ccc(COc4ccccc4)o3)nc2C#N)cc1 was read as Pf Dd2 inh -5%.
`CCn1cc(S(=O)(=O)N2CCCCC2c2n[nH]c(C)n2)cn1` (stereo not drawn) gave Pf Dd2 inh 0%.
COc1cc(F)ccc1-c1cc(-c2c(C)noc2C)c2cncn2c1 was read as Pf Dd2 inh 3.5µM*.
For Cn1nc(C2CCN(C(=O)Nc3ccccc3)CC2)[nH]c1=O the results were Pf Dd2 inh -24%[44.1 µM].
Screening COCCn1cc(CN2CCc3ccccc3C2)ccc1=O returned Pf Dd2 inh inactive.
Screening Cc1cccc(-n2ncc(C(=O)NCc3ccccn3)c2C2CCN(C(=O)OC(C)(C)C)CC2)c1 returned Pf Dd2 inh 10µM*.
Screening COCCOC(=O)C1=C(C)N=C2SC=C(CC(=O)NCCc3ccccc3)N2C1c1ccccc1 (stereo not drawn) returned Pf Dd2 inh -19%.
For CCc1nc2ccc(C(=O)N3CCN(c4ccc(Cl)cc4)CC3)cc2nc1CC the results were Pf Dd2 inh 21%.
`Cc1ccccc1CC(=O)N1CC[C@@H]2CN(S(C)(=O)=O)[C@@H]2C1` gave Pf Dd2 inh 43%.

Screening results (PubChem)
